Compound activity (PubChem)
IEC-6 cytotox: counter-screen for KLF5 inhibitors: cytotoxicity in IEC-6 cells | IEC-6 cytotoxicity, luminescence viability | inhibition, % at 5 µM | 290,000 compounds, 0.78% hits; in the data active = inhibition above about 22%;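 also: 0% = plate median of test compound wells and 100% = cytotoxic reference compound wells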
BaF3 tox: parental Ba/F3 viability inhibition as JAK2V617F counter-screen | 220,000 compounds, 1.1% hits | CellTiter-Glo ATP luminescence | inhibition, % at 5.6 µM;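 active = inhibition above a per-campaign cutoff, the mean inhibition of all tested compounds plus 3 SD, cut at about 27% in these data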;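 also: 0% = DMSO wells and 100% = JAK Inhibitor I control wells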
APP transl inh: APP translation inhibition; SH-SY5Y APP 5'UTR-luciferase reporter, luminescence; inhibition, % at 2 µM; 190,000 compounds, 0.82% hits;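 active = inhibition above a set limit, derived from the sample mean plus 3 SD, cut at about 45% in these data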
Ba/F3 V617F tox: reduce viability of Ba/F3 cells dependent on JAK2V617F. Ba/F3 EpoR-JAK2V617F viability, ATP luminescence. inhibition, % at 5.6 µM. 220,000 compounds, 1.1% hits. AID 1446;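 active = inhibition above the campaign mean plus 3 SD over all tested compounds, cut at about 24% in these data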;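 also: cytokine-independent growth of Ba/F3 cells driven by EpoR plus mutant JAK2; 0% = DMSO-treated cells and 100% = JAK inhibitor I control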
KLF5 inh: suppresses KLF5 promoter-driven expression | 290,000 compounds, 0.23% hits | AID 1700 | DLD-1 KLF5 promoter-luciferase reporter, luminescence | inhibition, % at 5 µM;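 active = inhibition above a per-plate limit of that plate's mean compound inhibition plus 3 SD, cut at about 60% in these data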;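 also: 0% = DMSO wells and 100% = LY294002 at 200 µM; higher means less KLF5 promoter-driven luciferase light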
BaF3 tox 2: counter-screen for JAK2V617F inhibitors: parental Ba/F3 viability inhibitors. shares compounds with Ba/F3 V617F tox. CellTiter-Glo luminescence; cells kept alive by added IL-3. inhibition, % at 5.6 µM. 580 compounds, 31% hits. AID 1520;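 active = cell growth inhibition above the hit limit set in the earlier mutant JAK2 cell screen, cut at about 27% in these data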;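 also: plate controls were DMSO-treated cells for no effect and JAK Inhibitor I control wells for full effect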
JAK2V617F confrm: Ba/F3 EpoR-JAK2V617F viability loss, confirmation. shares compounds with Ba/F3 V617F tox. CellTiter-Glo luminescence. inhibition, % at 5.6 µM. 580 compounds, 66% hits. AID 1521;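 active = mean inhibition above the hit cutoff derived in the earlier primary screen, cut at about 25% in these data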;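 also: 0% = DMSO-treated cells and 100% = JAK inhibitor I control wells; higher means lower luminescence from reduced cell ATP and viability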
* hit, by the source's call; nt = no result given. A selection: hits, their analogues and other compounds. The true share with any hit is near 1.9%.

SMILES | IEC-6 cytotox | BaF3 tox | APP transl inh | Ba/F3 V617F tox | KLF5 inh | BaF3 tox 2 | JAK2V617F confrm
CCOc1nc(-c2ccccc2)c2cc(Br)ccc2n1 | 0.3 | nt | nt | nt | 3.4 | nt | nt
Oc1ccccc1/C=N/Nc1nc2ccccc2o1 | 9.9 | 5.8 | nt | 43.9* | 23.0 | 64.9* | 74.5*
NC(=O)c1ccccc1NC(=S)NC(=O)CCc1ccccc1 | 60.3* | 7.2 | 70.8* | 46.6* | 68.1* | 18.2 | 91.1*
CNc1cc(CSC)nc(SCc2ccc(Cl)cc2Cl)n1 | -1.0 | 0.8 | -1.1 | -1.4 | -3.9 | nt | nt
Cc1ccccc1CS(=O)(=O)c1nnc([C@H](CC(C)C)NC(=O)OC(C)(C)C)o1 | 11.0 | 2.0 | 36.5 | 47.2* | -7.0 | -2.1 | 54.8*
CCOC(=O)CNCCC(=O)c1ccc(Br)cc1 | -6.5 | 2.5 | 3.6 | -0.6 | -2.5 | nt | nt
COc1cc2c(cc1OC)CN(Cc1cc(=O)n3c(-c4ccccc4)csc3n1)CC2 | 2.2 | 1.0 | -27.1 | 0.7 | -3.6 | nt | nt
Oc1ccc(Cl)cc1CNc1ccc(Br)cn1 | -0.7 | 12.6 | -59.4 | 26.9* | -162.3 | 5.8 | 30.9*
Cc1ccc(C)c(-n2c(=O)c(C#N)cc3c(=O)n4ccccc4nc32)c1 | -1.6 | 21.3 | -2.7 | 60.5* | -9.2 | -2.0 | -4.6
O=C(CN1CCN(Cc2ccccc2)CC1)NCCc1ccccc1 | -2.5 | nt | nt | nt | -22.7 | nt | nt
C(=N\Nc1nc2ccccc2[nH]1)/c1cccc2nccnc12 | 11.6 | 2.9 | nt | 49.5* | 26.7 | 51.0* | 63.4*
CC(C)Oc1ccc(CN=C(N)N=C(N)N)cc1Cl | -8.6 | 2.3 | -7.3 | 29.7* | -26.7 | 40.5* | 65.3*
COC(=O)c1cn(NC(=O)c2cc([N+](=O)[O-])ccc2F)c(=O)c2ccccc12 | 6.0 | 23.5 | 23.1 | 35.7* | 31.6 | 41.5* | 96.7*
Cc1ccc(NS(=O)(=O)c2ccc(N3CCN(c4ccc(O)cc4)CC3)c([N+](=O)[O-])c2)c(C)c1 | 9.2 | 9.2 | -9.8 | 5.7 | -11.0 | nt | nt
CC(=O)Nc1cccc(Oc2ncnc3scc(-c4ccc(C(C)C)cc4)c23)c1 | 26.1* | 5.0 | 2.0 | 0.8 | -49.1 | nt | nt
CN(CC(=O)Nc1c(Cl)cccc1Cl)C(=O)CCC1CCCC1 | -0.8 | nt | nt | nt | -15.0 | nt | nt
CCN(CC(=O)Nc1ccccc1C(=O)Nc1ccccc1)Cc1nc2ccccc2c(=O)[nH]1 | 5.6 | 9.9 | -1.9 | 1.5 | -6.0 | nt | nt
C#CC[N+](C)(C)CC#Cc1ccccc1 | 2.3 | 11.4 | -19.9 | 39.1* | -50.0 | 2.7 | 41.9*
Nc1cccc(C2=Nc3cccc4cccc(c34)N2)c1 | -5.9 | 6.5 | 4.3 | 53.1* | -1.7 | -7.1 | -10.0
Cc1ccc(S(=O)(=O)Oc2ccccc2/C=N/N=C(N)N)cc1 | 1.7 | 4.0 | 20.5 | 2.2 | 2.6 | nt | nt
Cc1c(NC(=O)COC(=O)c2cc(-c3ccc(-c4ccccc4)cc3)nc3ccccc23)c(=O)n(-c2ccccc2)n1C | 2.3 | 20.7 | -99.6 | 30.1* | -59.4 | 58.9* | 72.0*
Cc1ccc(Nc2c(-c3ccccn3)nc3cccc(C)n23)cc1 | 9.9 | 4.7 | 67.5* | 3.2 | 21.7 | nt | nt
O=C(N/N=C/c1cc2c3c(c1O)CCCN3CCC2)c1ccccc1O | -4.6 | 5.3 | 85.1* | 35.0* | 5.3 | 95.2* | 96.5*
O=C(CCl)Nc1ccc(N=Nc2ccccc2)cc1 | -5.4 | 2.0 | -31.2 | 28.2* | -106.9 | 19.2 | 94.2*
CC(=O)Oc1ccc(OC(C)=O)c(SCCCCCCl)c1 | 1.1 | 4.0 | 83.1* | 84.7* | -27.7 | 102.0* | 97.0*
SMILES | IEC-6 cytotox | BaF3 tox | APP transl inh | Ba/F3 V617F tox | KLF5 inh | BaF3 tox 2 | JAK2V617F confrm
COc1ccc(NC(=O)COC(=O)c2ccc(S(=O)(=O)N(C)c3ccccc3OC)cc2)cc1OC | -6.0 | 4.1 | 8.1 | 0.7 | 3.5 | nt | nt
Cc1ccc(CCNC(=O)C2CCC(=O)N2Cc2ccc(F)cc2)cc1 (centres undefined) | -4.6 | nt | nt | nt | 5.1 | nt | nt
Oc1ccc(-c2csc(-c3ccccc3)n2)cc1O | 5.5 | 23.1 | -52.9 | 57.4* | -141.4 | 26.7* | 93.5*
CCC1CCc2sc(C(=O)N3CCN(c4ccccn4)CC3)cc2C1 (centres undefined) | 5.1 | nt | nt | nt | -5.2 | nt | nt
Cc1ccc(O)c(NC(=O)C2CCCCC2)c1 | -0.1 | 19.9 | nt | 24.9* | -23.3 | 17.6 | 50.1*
O=C(Nc1ccc2[nH]c(=O)[nH]c2c1)Nc1ccc(F)cc1F | -1.4 | 12.2 | 8.7 | 7.1 | 5.5 | nt | nt
O=Cc1c[nH]c2ncccc12 | -3.6 | -2.5 | nt | -1.5 | -59.1 | nt | nt
CCn1cc(S(=O)(=O)Nc2ccc(C)c(Cl)c2)cn1 | 0.7 | nt | nt | nt | 2.9 | nt | nt
CCC(c1nnnn1Cc1ccco1)N(Cc1cc2cc(C)cc(C)c2[nH]c1=O)CC1CCCO1 (centres undefined) | -1.2 | 4.9 | 11.3 | -0.3 | 2.6 | nt | nt
Cc1cccc(N2CCN(Cc3cn(C)nc3-c3ccccc3F)CC2)n1 | 53.5* | 17.9 | 74.0* | 24.2* | 24.4 | 75.8* | 96.5*
COCCCN=C1NN=C(c2cc(C)n(Cc3ccco3)c2C)CS1 | -0.9 | -0.3 | 94.3* | 79.0* | -3.7 | 78.0* | 96.9*
COc1ccc(/C=N/n2cnc3c([nH]c4ccc(F)cc43)c2=O)cc1CN1CCCC1 | -0.5 | 14.8 | nt | 40.5* | 27.7 | 10.9 | 29.9*
Cc1onc(-c2ccccc2Cl)c1C(=O)N1CCN(C=O)CC1 | -0.9 | nt | nt | nt | -12.8 | nt | nt
O=c1c2c([nH]c3ccccc13)CCCCCC2 | -0.5 | 4.7 | 18.8 | -5.2 | -19.7 | nt | nt
O=C(/C=C/c1c[nH]c2ccccc12)c1ccccc1 | 0.5 | 4.5 | -116.8 | 3.0 | -50.6 | nt | nt
O=C(COc1ccc(C(=S)N2CCCC2)cc1)Nc1ccc(F)cc1 | 5.4 | nt | nt | nt | -0.4 | nt | nt
O=C(Nc1ccc(N2CCOCC2)c(Cl)c1)c1ccc([N+](=O)[O-])o1 | -3.5 | -5.1 | 94.8* | 0.7 | -17.8 | nt | nt
CC[n+]1c(C)n(-c2ccccc2)c2ccc(C(=O)OC)cc21 | -2.8 | 54.6* | -10.6 | 36.3* | -4.7 | nt | nt
Cc1[nH]c(=O)nc2c1CCC2 | 2.3 | 0.2 | -20.0 | 30.1* | -14.8 | -7.0 | -10.2
Cc1ccc(NC(=S)N(CCN(C)C)Cc2cc3cccc(C)c3[nH]c2=O)cc1 | 10.9 | 22.5 | 13.4 | 43.0* | 5.1 | 26.4 | 39.0*
Cc1ccc2nc(-c3ccc(O)c(O)c3)cn2c1 | 18.9 | nt | nt | nt | -62.6 | nt | nt
Nc1ccc2nn(-c3ccccc3)nc2c1 | -1.9 | 0.9 | -92.6 | -3.8 | -11.4 | nt | nt
Cc1cccc(NS(=O)(=O)c2cnc[nH]2)c1 | 4.4 | 92.8* | 3.7 | 3.9 | -19.8 | nt | nt
COc1ccc(C(=O)NN=C2CCCC2)cc1OC | 8.4 | nt | nt | nt | -31.7 | nt | nt
CCOC(=O)c1c(C)[nH]c2cc(Br)c(O)cc12 | 2.6 | 7.9 | 54.6* | -1.6 | 1.1 | nt | nt
